Experimental findings from PubChem BioAssay (NCATS) are described below.

Results filed as inconclusive are left out. The source made the active and inactive calls. The call rests on the fitted dose curve; in most records, active means well fitted inhibition curve with a large enough effect; inconclusive means small, poorly fitted or top-dose-only effect; inactive means flat fitted curve, though single readings scatter.
Potency means the concentration at half of the fitted maximal effect.

The first assay concerns C2A. Put plainly: qHTS profiling for inhibitors of Plasmodium falciparum proliferation (AID 504749). Further: nearly all actives have a fitted effect of over 60% in size.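 On activity, negative = inhibition: 0% = DMSO vehicle and full inhibition = artemisinin control.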 As to conditions: P. falciparum in erythrocytes, SYBR Green DNA, 72 h; series mostly up to 28.7 µM; activity, negative = inhibition: at the top concentration. The gist of the method: (§1)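 Infected RBCs, 0.3% parasitemia/2.5% Hct final; cpd 72 h, 37 C, 5% CO2; lysis buffer with saponin/triton/SYBR Green I, o/n RT dark; FI 485/535; norm. to artemisinin (0.29 uM) and DMSO.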
For orientation: In qHTS, concentration-response curves come from the screen itself.
As to `CN(C)c1ccc(C(=C2C=CC(=[N+](C)C)C=C2)c2ccccc2)cc1`, the Potency was 12.6 µM (active).

With `O=C(OCc1ccccc1)c1ccccc1`, the “activity, negative = inhibition” value is -4.12% (inactive).

In the case of `Nc1ccc(C(=O)O)c(O)c1`, the “activity, negative = inhibition” value was 4.16% (inactive).

For `O=C(/C=C/c1ccccc1)NCCO`, the “activity, negative = inhibition” value is -0.744% (inactive).

Take `O=C1CN(/N=C/c2ccc(-c3ccc([N+](=O)[O-])cc3)o2)C(=O)N1`: the “activity, negative = inhibition” value is -20.2% (inactive).

Regarding `CCCCCCCCCCCCCCCCCC(=O)O`, the “activity, negative = inhibition” value is -8.44% (inactive).

Take `C[S+](CC[C@H](N)C(=O)O)C[C@H]1O[C@@H](n2cnc3c(N)ncnc32)[C@H](O)[C@@H]1O` (stereo partly drawn): the “activity, negative = inhibition” value is -2.13% (inactive).

As for `CN1[C@@H](CC(=O)c2ccccc2)CCC[C@H]1C[C@H](O)c1ccccc1`, the “activity, negative = inhibition” value is -25.6% (inactive).

For the molecule `CCOC(=O)c1ccccc1O`, the “activity, negative = inhibition” value is -13.8% (inactive).

With `COc1cc(/C=C/C(=O)N2CCN(CC(=O)N3CCCC3)CC2)cc(OC)c1OC`, the “activity, negative = inhibition” value is -5.25% (inactive).

Take `Nc1cc(-c2ccncc2)c[nH]c1=O`: the “activity, negative = inhibition” value was -9.03% (inactive).

Consider `O=C(O)c1ccccc1Nc1cccc(C(F)(F)F)c1`, for which the “activity, negative = inhibition” value was -25.5% (inactive).

Take `NC(=O)C(c1ccccc1)(c1ccccc1)[C@@H]1CCN(CCc2ccc3c(c2)CCO3)C1`: the “activity, negative = inhibition” value was -27.7% (inactive).

For `COc1cc(/C=C/C(=O)CC(=O)/C=C/c2ccc(O)c(OC)c2)ccc1O`, the Potency was 10 µM (active).

For `c1ccc2sc(SN3CCOCC3)nc2c1`, the “activity, negative = inhibition” value was -9.97% (inactive).

For the molecule `Cc1nc2ccccc2n1Cc1ccc(Cl)cc1`, the “activity, negative = inhibition” value was -13% (inactive).

Regarding `Clc1ccccc1-c1nc(-c2ccncc2)no1`, the “activity, negative = inhibition” value is -4.71% (inactive).

As to `CCOc1ccc2nc(S(N)(=O)=O)sc2c1`, the “activity, negative = inhibition” value was -4.34% (inactive).

On to `CN1[C@@H]2CC[C@H]1CC(OC(c1ccccc1)c1ccccc1)C2` (stereo partly drawn), for which the “activity, negative = inhibition” value is -21.5% (inactive).

Consider `O=C(O)/C=C/C(O)c1ccc(Cl)cc1` (stereo not drawn), for which the “activity, negative = inhibition” value is -13.7% (inactive).

As to `Oc1c(Br)cc(Br)c2cccnc12`, the “activity, negative = inhibition” value was -7.83% (inactive).

As to `Cc1ccc(C(=O)c2ccc(CC(=O)O)n2C)cc1`, the “activity, negative = inhibition” value was 8.36% [at 12.8 µM] (inactive).

As for `Cc1cc(O)c2ccccc2c1O`, the “activity, negative = inhibition” value is -21.4% (inactive).

`COc1ccc(-c2cc(=S)ss2)cc1`: the “activity, negative = inhibition” value is 3.25% (inactive).

Regarding `CN1[C@@H]2CC[C@H]1CC(OC(=O)C(CO)c1ccccc1)C2` (stereo partly drawn), the “activity, negative = inhibition” value was 2.17% (inactive).

For `CCCSc1ccc2nc(NC(=O)OC)[nH]c2c1`, the “activity, negative = inhibition” value is -8.31% [at 12.8 µM] (inactive).

With `O=C(O)[C@H](CC(=O)N1C[C@H]2CCCC[C@H]2C1)Cc1ccccc1`, the “activity, negative = inhibition” value was 0.657% (inactive).

In the case of `O=c1[nH]c2ccccc2n1CCCN1CCN(C(c2ccccc2)c2ccccc2)CC1`, the “activity, negative = inhibition” value was -22.7% (inactive).

Consider `C=C(Nc1ccc(OCC)cc1)Nc1ccc(OCC)cc1`, for which the Potency entry was “inactive”.

For the molecule `CC(N)C(=O)OC(C)(C)Cc1ccc(Cl)cc1` (stereo not drawn), the “activity, negative = inhibition” value was -26.6% (inactive).

In a further assay the test system is CP185. Described as above. Particulars: P. falciparum in erythrocytes, SYBR Green DNA, 72 h; series mostly up to 28.7 µM; activity, negative = inhibition: at the top concentration. The gist of the method:
as §1
Consider `O=C(OCc1ccccc1)c1ccccc1`, for which the “activity, negative = inhibition” value was -5.4% (inactive).

As to `Nc1ccc(C(=O)O)c(O)c1`, the “activity, negative = inhibition” value was 3.55% (inactive).

Turning to `O=C(/C=C/c1ccccc1)NCCO`, the “activity, negative = inhibition” value is 11.5% (inactive).

As to `O=C1CN(/N=C/c2ccc(-c3ccc([N+](=O)[O-])cc3)o2)C(=O)N1`, the “activity, negative = inhibition” value was -8.86% (inactive).

On to `CCCCCCCCCCCCCCCCCC(=O)O`, for which the “activity, negative = inhibition” value is 1.75% (inactive).

`O=C(O)c1cc(O)c(O)c(O)c1`: the “activity, negative = inhibition” value was -23.3% (inactive).

`CCOC(=O)c1ccccc1O`: the “activity, negative = inhibition” value is 11.2% (inactive).

For the molecule `COc1cc(/C=C/C(=O)N2CCN(CC(=O)N3CCCC3)CC2)cc(OC)c1OC`, the “activity, negative = inhibition” value was 1.44% (inactive).

Turning to `Nc1cc(-c2ccncc2)c[nH]c1=O`, the “activity, negative = inhibition” value was 9.93% (inactive).

`O=C(O)c1ccccc1Nc1cccc(C(F)(F)F)c1`: the “activity, negative = inhibition” value is -6.93% (inactive).

As to `c1ccc2sc(SN3CCOCC3)nc2c1`, the “activity, negative = inhibition” value is -0.0813% (inactive).

As to `Cc1nc2ccccc2n1Cc1ccc(Cl)cc1`, the “activity, negative = inhibition” value was -23.3% (inactive).

As for `Clc1ccccc1-c1nc(-c2ccncc2)no1`, the “activity, negative = inhibition” value was -1.85% (inactive).

On to `CCOc1ccc2nc(S(N)(=O)=O)sc2c1`, for which the “activity, negative = inhibition” value is 3.6% (inactive).

As for `O=C(O)/C=C/C(O)c1ccc(Cl)cc1` (stereo not drawn), the “activity, negative = inhibition” value is 2.61% (inactive).

As to `Oc1c(Br)cc(Br)c2cccnc12`, the “activity, negative = inhibition” value is -1.9% (inactive).

Take `Cc1ccc(C(=O)c2ccc(CC(=O)O)n2C)cc1`: the “activity, negative = inhibition” value is 2.06% [at 12.8 µM] (inactive).

For the molecule `Cc1cc(O)c2ccccc2c1O`, the “activity, negative = inhibition” value was -0.548% (inactive).

Turning to `COc1ccc(-c2cc(=S)ss2)cc1`, the “activity, negative = inhibition” value is -1.08% (inactive).

`CN1[C@@H]2CC[C@H]1CC(OC(=O)C(CO)c1ccccc1)C2` (stereo partly drawn): the “activity, negative = inhibition” value is 2.46% (inactive).

Regarding `CCCSc1ccc2nc(NC(=O)OC)[nH]c2c1`, the “activity, negative = inhibition” value was -4.33% [at 12.8 µM] (inactive).

Consider `O=C(O)[C@H](CC(=O)N1C[C@H]2CCCC[C@H]2C1)Cc1ccccc1`, for which the “activity, negative = inhibition” value was 15.2% (inactive).

In the case of `C=C(Nc1ccc(OCC)cc1)Nc1ccc(OCC)cc1`, the Potency entry was “inactive”.

The next assay deals with CP191. The description is as above. As to conditions: P. falciparum in erythrocytes, SYBR Green DNA, 72 h; series mostly up to 28.7 µM; activity, negative = inhibition: at the top concentration. The gist of the method:
as §1
On to `CN(C)c1ccc(C(=C2C=CC(=[N+](C)C)C=C2)c2ccccc2)cc1`, for which the Potency was 7.94 µM (active).

For the molecule `O=C(OCc1ccccc1)c1ccccc1`, the “activity, negative = inhibition” value is -0.948% (inactive).

For the molecule `Nc1ccc(C(=O)O)c(O)c1`, the “activity, negative = inhibition” value is 4.58% (inactive).

As to `O=C(/C=C/c1ccccc1)NCCO`, the “activity, negative = inhibition” value is 2.32% (inactive).

Consider `O=C1CN(/N=C/c2ccc(-c3ccc([N+](=O)[O-])cc3)o2)C(=O)N1`, for which the Potency is 7.08 µM (active).

Regarding `CCCCCCCCCCCCCCCCCC(=O)O`, the “activity, negative = inhibition” value is 7.01% (inactive).

`CCOC(=O)c1ccccc1O`: the “activity, negative = inhibition” value is 1.71% (inactive).

Turning to `COc1cc(/C=C/C(=O)N2CCN(CC(=O)N3CCCC3)CC2)cc(OC)c1OC`, the “activity, negative = inhibition” value is -2.36% (inactive).

As to `Nc1cc(-c2ccncc2)c[nH]c1=O`, the “activity, negative = inhibition” value is 4.52% (inactive).

Regarding `c1ccc2sc(SN3CCOCC3)nc2c1`, the “activity, negative = inhibition” value is -21.7% (inactive).

With `Clc1ccccc1-c1nc(-c2ccncc2)no1`, the “activity, negative = inhibition” value is -4.18% (inactive).

For the molecule `CCOc1ccc2nc(S(N)(=O)=O)sc2c1`, the “activity, negative = inhibition” value is -1.41% (inactive).

Take `CN1[C@@H]2CC[C@H]1CC(OC(c1ccccc1)c1ccccc1)C2` (stereo partly drawn): the Potency is 8.91 µM (active).

With `O=C(O)/C=C/C(O)c1ccc(Cl)cc1` (stereo not drawn), the “activity, negative = inhibition” value is 4.43% (inactive).

Regarding `COC(=O)C1=C(C)NC(C)=C(C(=O)OCC(C)C)C1c1ccccc1[N+](=O)[O-]` (stereo not drawn), the Potency was 12.6 µM (active).

As for `Oc1c(Br)cc(Br)c2cccnc12`, the “activity, negative = inhibition” value is -21.6% (inactive).

On to `Cc1ccc(C(=O)c2ccc(CC(=O)O)n2C)cc1`, for which the “activity, negative = inhibition” value was 1.77% [at 12.8 µM] (inactive).

In the case of `O=C(CCN1CCN(CCO)CC1)N1c2ccccc2Sc2ccc(C(F)(F)F)cc21`, the Potency is 4.47 µM (active).

In the case of `Cc1cc(O)c2ccccc2c1O`, the “activity, negative = inhibition” value is 5.33% (inactive).

For the molecule `COc1ccc(-c2cc(=S)ss2)cc1`, the “activity, negative = inhibition” value is -5.04% (inactive).

For the molecule `CN1[C@@H]2CC[C@H]1CC(OC(=O)C(CO)c1ccccc1)C2` (stereo partly drawn), the “activity, negative = inhibition” value was -3.37% (inactive).

`O=C(O)[C@H](CC(=O)N1C[C@H]2CCCC[C@H]2C1)Cc1ccccc1`: the “activity, negative = inhibition” value was -6.96% (inactive).

With `C=C(Nc1ccc(OCC)cc1)Nc1ccc(OCC)cc1`, the Potency entry was “inactive”.

Consider `CC(=O)[C@]1(O)Cc2c(O)c3c(c(O)c2[C@@H](O[C@H]2C[C@H](N)[C@H](O)[C@H](C)O2)C1)C(=O)c1c(O)cccc1C3=O`, for which the Potency was 6.31 µM (active).

Consider `CC(N)C(=O)OC(C)(C)Cc1ccc(Cl)cc1` (stereo not drawn), for which the “activity, negative = inhibition” value is -5.38% (inactive).
